# Sampled rows, rich in hits. Any-hit rate of the full collection: about 7.3%.
# HEK293 tox: Cytotoxic Profiling in HEK 293 Cell Line of Diverse Libraries Using Quantitative High-Throughput Screening; HEK 293 viability, ATP luminescence (CellTiter-Glo), 48-72 h; Potency, µM (top dose mostly 115 µM), for inactives: at the highest dose activity change, negative = cytotoxicity, usual class: inhibitors; 94,000 compounds, 6.6% hits; AID 1345083, 2018; note: potency is the fitted concentration of half-maximal effect; nearly all actives have a fitted effect of over 60% in size
#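 HEK 293 cells at 250 cells/well were exposed to compounds by pintool transfer for 48 or 72 hr at 37 degree Celsius, 5% CO2. Viability was read as ATP-coupled luminescence with CellTiter-Glo after 10 min at room temperature.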
# SNCA expr inh: Primary qHTS assay for inhibitors of alpha-synuclein gene (SNCA) expression; HEK-293 SNCA-luciferase knock-in, luminescence, 24 h; Potency, µM (highest dose often 57.2 µM), without a hit: top-dose activity change, negative = inhibition, hits mostly inhibitors; 140,000 compounds, 0.17% hits;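 note: potency is the fitted concentration of half-maximal effect; plate controls were DMSO cells for no effect and cell-free wells for full effect; nearly all actives have a fitted effect of over 45% in size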
# FLuc inh: Firefly luciferase inhibition profiling of diverse chemical library using quantitative high-throughput screening; Luciferin 4-monooxygenase (Photinus pyralis), P08659; purified P. pyralis luciferase, luminescence, biochemical; Potency, µM (doses to about 115 µM), hits mostly inhibitors; 76,000 compounds, 2.5% hits; AID 1347043, 2019; note: potency is the fitted concentration of half-maximal effect; nearly all actives have a fitted effect of over 65% in size
#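 Biochemical qHTS: compound (6-point titration) added to 10uM D-luciferin plus 10uM ATP in Tris acetate pH 7.5 buffer with Mg, Tween-20 and BSA, then purified enzyme at 10nM; light output imaged.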
# IP6K1 inhibitor: Primary qHTS assay for small molecule inhibitors of Inositol hexaphosphate kinase 1 (IP6K1); Inositol hexakisphosphate kinase 1 (Homo sapiens), Q92551; IP6K1 kinase, ADP-Glo luminescence, 2 h; hits give low values; activity change, % (series mostly up to about 58 µM); 140,000 compounds, 0.81% hits; AID 1645851, 2021; in the data active = activity change below about -25%
# Target sequence (Q92551 whole entry, looked up): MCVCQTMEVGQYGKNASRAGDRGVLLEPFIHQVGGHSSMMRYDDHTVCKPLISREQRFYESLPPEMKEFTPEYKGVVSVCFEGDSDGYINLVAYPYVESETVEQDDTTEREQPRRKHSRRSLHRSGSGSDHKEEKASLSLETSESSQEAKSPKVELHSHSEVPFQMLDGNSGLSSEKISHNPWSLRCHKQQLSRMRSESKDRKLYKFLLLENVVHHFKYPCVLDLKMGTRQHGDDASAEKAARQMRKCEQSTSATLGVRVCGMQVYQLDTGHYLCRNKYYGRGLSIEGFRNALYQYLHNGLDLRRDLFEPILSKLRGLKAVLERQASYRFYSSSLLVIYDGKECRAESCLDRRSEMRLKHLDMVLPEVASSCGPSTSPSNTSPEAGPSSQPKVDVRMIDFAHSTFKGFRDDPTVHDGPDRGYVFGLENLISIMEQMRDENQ
#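 ADP-Glo luminescence measures ADP made by human IP6K1 during a 2 h RT reaction with ATP/IP6 (mix at 1.3 mM/130 uM); top library doses 57.5 and 19.1 uM final.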
# 3T3 cytotox: Cytotoxic Profiling in NIH 3T3 Cell Line of Diverse Libraries Using Quantitative High-Throughput Screening; Potency, µM (series often up to 96.7 µM), without a hit: top-dose activity change, negative = cytotoxicity, usual class: inhibitors; NIH 3T3 viability, CellTiter-Glo ATP luminescence, 48-72 h; 94,000 compounds, 4.3% hits; note: potency is the fitted concentration of half-maximal effect; nearly all actives have a fitted effect of over 55% in size
#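 Cytotoxicity was measured by CellTiter-Glo ATP luminescence after 48 or 72 h compound exposure at 37 °C. Mouse NIH 3T3 fibroblasts were seeded at 400 cells/well and dosed by 23 nL pin transfer.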
# SNCA viab count: GF-AFC viability counterscreen for inhibitors of alpha-synuclein gene (SNCA) expression; HEK-293-SNCA-luc viability, GF-AFC fluorescence, 24 h; Potency, µM (series often up to 57.1 µM), for the others: at the highest dose activity change, negative = cytotoxicity, hits mostly cytotoxic; 150,000 compounds, 0.12% hits; AID 1671193, 2021;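 note: potency is the fitted concentration of half-maximal effect; 0% = DMSO-treated cells and -100% = medium-only wells without cells; nearly all actives have a fitted effect of over 30% in size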
#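 HEK-293-SNCA-luc cells (1500/well) plated 24 h, then exposed 24 h to a dilution series; GF-AFC added 30 min at 37C, fluorescence 405/540 nm; normalised to medium-only and DMSO wells, Hill fit.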
# * hit, by the source's call; i = inactive; ? = inconclusive; . = no result given; [ ] = another dose, or the depositor's remark. Unless noted, calls come from the whole dose curve; as a rule, active = well fitted curve in the direction sought with a large enough effect; inconclusive = small, poorly fitted or top-dose-only effect, or another doubt; inactive = no such curve, though single readings can be large; an effect the other way counts as inactive or inconclusive. Unless noted, % is set by controls: 0 for no effect and ±100 for the full control effect.
SMILES,HEK293 tox,SNCA expr inh,FLuc inh,IP6K1 inhibitor,3T3 cytotox,SNCA viab count
O=C(NCCn1ccn2nc(-c3ccc(F)cc3)cc2c1=O)c1cccc(Cl)c1,-43.1%,86.6%,i,-5.4,-26.5%,4.1%
O=C(NCCCc1nc2ccccc2[nH]1)C1CC(=O)N(c2n[nH]c3ccccc23)C1 (centres undefined),-3.3%,-25.7%,i,14.3,-16.4%,11.9%
O=C1Cc2c(-c3ccoc3)n[nH]c2CN1Cc1ccccc1,-35.6%[172 µM],-3.0%[87.6 µM],i,26.7,?,13.7%[87.6 µM]
COc1ccc(C(=O)N2C[C@@H](Oc3cccnc3)C[C@H]2C(N)=O)c(OC)n1,1.2%,?,i,-4.7,i,-10.7%
Cc1cc(CN(C)c2cc(C3CC(N)C3)nc(N)n2)no1 (centres undefined),0.9%,9.6%,i,6.4,i,-2.5%
COCC(=O)NC1CCC12CCN(S(=O)(=O)c1ccc3c(c1)OCCO3)CC2 (centres undefined),-6.4%,18.5%,.,19.0,-14.9%,-6.6%
Cn1ncc2c(C(=O)NCCc3ccc(Cl)cc3)cc(-c3cccnc3)nc21,31.6µM*,-13.5%,.,5.6,?,-4.2%
Cc1cccc(CN2CCCC23Cc2ccccc2CNC3=O)c1 (centres undefined),?,-15.5%,.,-11.1,-28.1%,-0.6%
O=C(NC1CCCN(c2cc(-c3ccc(F)cc3)[nH]n2)C1)c1ccc2nc[nH]c2c1 (centres undefined),?,?,15.8µM*,18.6,?,?
COc1ccccc1-c1[nH]nc2ncc(-c3cccc(O)c3)nc12,39.8µM*,-6.3%[87.6 µM],i,-4.9,?,-24.2%[87.6 µM]
O=C(NC1CCCCCCC1)c1ccc(Cn2ccn3nc4c(c3c2=O)CCCC4)cc1,31.6µM*,?,i,12.2,?,?
Cc1sc2ccn(CC(C)C)c(=O)c2c1C(=O)N1CCC(C)CC1,44.7µM*,-26.2%,i,-2.4,-0.9%,-16.7%
CCc1csc(CNC(=O)c2ccc(N(C)Cc3nonc3C)nc2)n1,-15.1%,0.1%,i,0.7,-24.5%,0.6%
O=C(NC1CCN(c2cc(-c3ccc(Cl)cc3)[nH]n2)C1)c1ccc(F)cc1F (centres undefined),50.1µM*,-15.3%,i,11.0,?,-9.8%
Cn1cc(CN2CCOc3cc([S+](=O)([O-])Nc4cccnc4)ccc3C2)cn1,2.9%[172 µM],5.1%[87.6 µM],i,-5.6,100µM*,-7.7%[87.6 µM]
CNC(=O)c1cc(C2CC2)nc2c1c(C1CCN(C(=O)c3ccccc3Cl)CC1)nn2C,-12.9%,.,.,-1.4,-19.4%,.
Cc1nc2c(c(-c3ccc(O)cc3)n1)CN(Cc1cccc3ccccc13)CCC2,31.6µM*,-9.7%,i,-2.7,31.6µM*,-16.1%
Cc1cn2nnc(C(=O)NCC3CCCCC3)c2c(=O)[nH]1,-11.0%,17.4%,i,-16.2,-18.8%,3.6%
CCOCCNC(=O)C1CCN(c2nccc(Nc3ccccc3OC)n2)CC1,?,-25.4%,.,16.4,?,-4.0%
CCOC(=O)C1(Cc2ccccc2C)CCCN(C(=O)c2csc(C)n2)C1 (centres undefined),-16.6%,98.1%,39.8µM*,5.5,-0.3%,-4.0%
COCC(=O)N[C@@H]1CN(Cc2cc(F)c(F)c(F)c2)C[C@H]1CO,i,-11.6%,i,-6.2,3.2%,-18.9%
O=C(CN1CC2CC(C1)[C@H]1CCCC(=O)N1C2)NC1CCN(Cc2ccccc2)CC1 (some centres undefined),-10.7%,-20.2%,i,21.2,-4.4%,-2.0%
O=C(c1ccc2c(c1)OCO2)N1CCCC2(CC(c3ccccc3)=NO2)C1 (centres undefined),-11.2%,-2.8%,.,-7.3,0.2%,1.5%
Cc1ccc(CNC2CN(C(=O)OC(C)(C)C)C2)cc1,-14.6%[172 µM],-6.7%[87.6 µM],.,1.3,-14.4%[138 µM],-6.0%[87.6 µM]
O=C(Nc1ccc(Cl)cc1)N1CCN(Cc2ccccc2-c2ccccc2F)CC1,?,?,.,-8.8,?,5.3%[12.5 µM]
SMILES,HEK293 tox,SNCA expr inh,FLuc inh,IP6K1 inhibitor,3T3 cytotox,SNCA viab count
COc1ccc2cc(C3CN(C(=O)c4ccc(C)cc4OC)CCO3)ccc2c1 (centres undefined),22.4µM*,120.9%,22.4µM*,40.9,44.7µM*,-16.6%
Cc1cccc(C)c1OC1CN(c2cc(C3CC(O)C3)nc(N)n2)C1 (centres undefined),35.5µM*,-4.1%,i,2.4,-21.2%,-2.1%
CC(C)NC(=O)c1ccnc(-c2nnc3ccc(Nc4ccccc4)nn23)c1,?,0.3%[87.6 µM],i,-8.7,?,6.4%[87.6 µM]
CC1=C[C@@H](CNC(=O)CCC(=O)O)[C@H](C(C)C)C[C@H]1Cc1nc2ccc(F)cc2[nH]1,5.0%[172 µM],14.8%[87.6 µM],i,-7.8,-7.6%[138 µM],-7.7%[87.6 µM]
CN1CCN(C(=O)c2ccnc(-c3nnc4ccc(N(C)c5ccccc5)nn34)c2)CC1,-2.0%[172 µM],0.3%[87.6 µM],i,-12.0,10µM*,-6.1%[87.6 µM]
O=C(Nc1ccccc1)N1Cc2[nH]cnc2C[C@H]1c1nc(-c2ccccc2)no1,-10.2%[172 µM],102.9%[87.6 µM],39.8µM*,5.1,?,-20.4%[87.6 µM]
Cc1ccc(C(=O)N2CC(CN3C(=O)c4c(c(C)nn4-c4ccccc4)C3C3CC3)C2)cc1 (centres undefined),?,.,.,16.8,?,.
CCc1cccc2c(C(CC(=O)N3CCc4ccccc4C3)c3cccc4c3OCO4)c[nH]c12 (centres undefined),?,-11.1%,i,-4.1,17.8µM*,?
CCOC(=O)C1(Cc2ccccc2F)CCCN(C(=O)CCc2c[nH]c3ccccc23)C1 (centres undefined),35.5µM*,?,i,17.1,?,?
COc1ccccc1C(=O)N1CCN(Cc2ccccc2-c2ccc(C)c(Cl)c2)CC1,?,-30.2%,.,-3.8,35.5µM*,-7.8%[12.5 µM]
Cc1cc(O)c(-c2ccc([C@@H](C)CN(C)C)cc2)c2c1[nH]c(=O)c1sccc12,.,.,.,64.0,.,?
COc1ccc(-c2cc(C(=O)N3CCN(c4ncccn4)CC3)c3cnn(C)c3n2)cc1,39.8µM*,.,.,-3.1,?,.
COc1ccc(NC(=O)NC[C@H]2COCc3nc4ccccc4n32)cc1,-14.4%[172 µM],26.1%[87.6 µM],89.1µM*,-12.4,?,-1.2%[87.6 µM]
O=C(NC1CCCCC1)O[C@@H]1CO[C@H]2[C@@H]1OC[C@@H]2Nc1nccc(-c2cccs2)n1,?,-3.8%[87.6 µM],i,-2.4,112µM*,?
